Screening results (PubChem BioAssay)
Rows were chosen to be rich in hits. Some 2.1% of all compounds tested hit in one or more screens of this group.
aSyn yeast inh = qHTS of alpha-syn Inhibitors. Potency, µM (top dose mostly 46.1 µM), for the others: top-dose growth rescue (activation), actives largely listed as activators. hit rate 0.14% among 370,000. Yeast expressing alpha-synuclein, growth rescue, BacTiter-Glo, 24 h; also: % of control where 0% means no effect; nearly all actives have a fitted effect of over 65% in size
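Galactose-induced alpha-syn yeast (OD600=0.02, raffinose-pregrown) + pinned cpd, 24 hr, 30 deg C; growth by BacTiter-Glo luminescence. Growth restoration scores as activation.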
FUS yeast rescue = qHTS for Suppressors of FUS Proteinopathy: Primary screen using FUS-linked yeast assay; S. cerevisiae FUS-expressing, growth rescue, OD600, 24 h; AID 1347120, 2019; hit rate 0.24% among 390,000; Potency, µM (doses to about 76.6 µM), hits mostly activators;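 also: plate controls were DMSO vehicle for no effect and reference control for full effect; nearly all actives have a fitted effect of over 55% in size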
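Restored growth of FUS-toxic S. cerevisiae, read as 600 nm absorbance after 24 h at 30C in galactose medium (starting OD 0.005). Controls CP55940 and DMSO.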
TDP43 rescue = qHTS of TDP-43 Inhibitors | TDP-43 expressing yeast growth rescue, BacTiter-Glo, 24 h | Potency, µM (titrated, usually from 46.1 µM), for inactives: at the top dose growth rescue (activation), actives largely listed as activators | hit rate 1.8% among 410,000; also: % of control where 0% means no effect; nearly all actives have a fitted effect of over 50% in size
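Yeast cells expressing TDP-43 under galactose induction are exposed to compounds for 24 hr at 30 deg C. BacTiter-Glo luminescence measures growth, so protective compounds score as activators.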
Abeta yeast res = qHTS for compounds that reverse cellular toxicity of Amyloid beta (A-beta) peptide in yeast: Primary Screen | yeast expressing A-beta42, growth rescue, OD600, 48 h; response scale: 0% DMSO, 100% iron-clioquinol control | Potency, µM (doses to about 46.1 µM), actives largely listed as activators | hit rate 0.063% among 410,000 | AID 1347071, 2019; also: nearly all actives have a fitted effect of over 55% in size
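Growth rescue measured by 600 nm absorbance after 48 h yeast culture at 30 C with compound. Values normalized between DMSO and an equimolar ferric chloride plus clioquinol control.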
Active calls of the source: *; i = inactive; ? = inconclusive; / = no result shown; ! = repeats disagree; [ ] = remark or other dose. Calls follow the shape of the dose curve; as a rule, active = well fitted curve in the direction sought with a large enough effect; inconclusive = small, poorly fitted or top-dose-only effect, or another doubt; inactive = no such curve, though single readings can be large; an effect the other way counts as inactive or inconclusive. Potency is read from the fitted curve at half-maximal effect.

SMILES | aSyn yeast inh | FUS yeast rescue | TDP43 rescue | Abeta yeast res
COc1ccc(-n2c(SCC(=O)NC3CCCCCC3)nnc2-c2ccncc2)cc1 | / | i | / | /
C[n+]1cccc(Br)c1 | -0.8% | / | / | /
CC1(C)Cc2cccc(C(=O)Nc3ccc(F)cc3F)c2O1 | -11.9% | i | 20µM* | i
CCOC(=O)C1CCN(C(=O)c2c(C)oc3c2C(=O)c2ccccc2C3=O)CC1 | -3.0% | i | 0.0% | i
COC(=O)C1=C(C)N(c2ccc(Cl)c(Cl)c2)C(=O)C1 | -10.8% | i | 12.6µM* | i
COc1ccc(CC(=O)Nc2sc3c(c2C(N)=O)CCCC3)cc1 | -6.5% | i | -5.0% | i
CC(C)N(Cc1ccccc1)C(=O)c1cc2ccc3cccnc3c2[nH]1 | / | i | 22.4µM* | i
O=C1CCC2(CCCCC2)N1CCCO | / | i | / | /
N#C/C(=C\c1c(F)cccc1Cl)C(=O)NC1CC1 | 0.5% | i | 12.6µM* | i
O=C(NCCc1ccccn1)c1ccc2c(c1)ncn2C1CCCCC1 | / | i | / | /
CN(N=O)c1ccc(/C=C/c2ccnc3ccccc23)cc1 | -9.7% | / | / | /
CCCn1c(NC(=O)c2ccccc2)nc(Cc2ccccc2)c1Cc1ccccc1 | / | i | / | /
Fc1cccc(Cn2ccc3ccc(-c4ccc5ccn(Cc6cccc(F)c6)c5c4)cc32)c1 | / | i | / | /
CCc1c(C2(O)CCCCC2)[nH]c2c(C(=O)OC)cc(Cl)cc12 | -49.3% | i | -84.6% | i
O=C(c1cccc(Cl)c1)N1c2nc(-c3ccco3)nn2C2(CCCCC2)[C@@H]2CCCC[C@@H]21 | / | i | 7.7% | i
O=C(CSc1c2c(nc3ccc(Cl)cc13)CCCC2)N1CCCCC1 | / | i | 15.8µM* | i
COc1ccc(CC(=O)Nc2ccc(C)cc2S(=O)(=O)N2CCOCC2)cc1OC | / | i | / | /
C[C@@H]1CCN(C2CC2)S(=O)(=O)c2ccc(N3CCC[C@@H]3CO)cc2O1 | / | i | / | /
Nc1cccnc1Sc1cccc(Cl)c1 | 14.0% | i | 17.8µM* | i
CN1C(=S)N(c2cccnc2)C(=O)/C1=C\c1ccc(C(C)(C)C)cc1 | ? | i | 15.8µM* | i
COC(=O)[C@]12C[C@H](CC(=O)N3CCOCC3)C(=O)N(Cc3ccc4c(c3)OCO4)C1=C[C@H](C(C)C)O[C@@H]2C1CC1 | / | i | / | /
CC(C)(C)OC(=O)C[C@H]1C/C=C\C[C@@H](CC(=O)N(CCO)Cc2ccccc2)C(=O)N[C@H](Cc2c[nH]c3ccccc23)COC1=O | -4.5% | 20µM* | 2.9% | i
Cc1cccc(NC(=O)CSc2nc3n[nH]c(C)c3c(=N)n2-c2cccc(Cl)c2)c1 | / | i | 15.6% | i
COc1ccc(Cl)cc1CC1(C)C(=O)Nc2c(Cl)cccc21 (stereo unspecified) | 4.0% | i | 28.2µM* | i
CC(Cc1cccs1)NC(=O)Nc1ccccc1 (stereo unspecified) | -10.5% | i | -8.6% | i
SMILES | aSyn yeast inh | FUS yeast rescue | TDP43 rescue | Abeta yeast res
COc1ccc(C(=O)N2N=C(c3cccs3)CC2c2ccccc2O)cc1 (stereo unspecified) | 17.8µM* | i | 27.6% | i
CC(C)n1nnnc1C1(C)CCCCC(=O)N1Cc1cccc(C(F)(F)F)c1 (stereo unspecified) | / | i | / | /
CC(=O)N1CCN(c2ccc(NC(=O)C(C)Oc3ccc(Cl)cc3Cl)cc2)CC1 (stereo unspecified) | 3.0% | ? | 11.2µM* | i
CN(C)c1ccc(C(=C2c3ccccc3-c3ccccc32)c2ccc(N(C)C)cc2)cc1 | 2.4% | / | / | /
COc1cccc([C@@H]2Nc3ccc(C(=O)O)cc3[C@@H]3C=CC[C@@H]32)c1OC | / | ? | 17.8µM* | i
CC1CCCCC1NC(=S)NC(=O)c1cccs1 (stereo unspecified) | -4.6% | i | 26.9% | 10µM*
O=C(Nc1ccc(C(F)(F)F)cc1)C1CCN(c2cnccn2)CC1 | -8.2% | i | 15.8µM*! | i
Nc1ccc(NC(=O)c2cccc(C(=O)Nc3ccc(N)cc3Cl)c2)c(Cl)c1 | -1.0% | 11.2µM*! | -16.0% | i
CC(=O)c1sc2nc(-c3cccs3)ccc2c1N | 8.4% | i | 10µM* | i
COc1cccc(NC(=O)CN(C)C(=O)/C=C/c2cn(-c3ccccc3)nc2-c2ccc(OC)c(OC)c2)c1 | 1.2% | 39.8µM* | 11.0% | i
COc1ccc(Cl)cc1NC(=O)CC(C)=O | 1.3% | i | 0.0% | i
CNc1ncnc(Sc2ccc(Cl)cc2)c1[N+](=O)[O-] | -3.6% | i | -6.0% | i
Cn1nc(C(=O)NCC2COc3ccccc3O2)c2ccccc2c1=O (stereo unspecified) | 9.3% | i | 20µM* | i
COc1cc(NC(=O)C2CCCN(S(=O)(=O)c3ccc(C)c(C)c3)C2)cc(OC)c1 (stereo unspecified) | / | i | / | /
N#Cc1ccccc1OCC(=O)Nc1ccc2c(c1)OCCCO2 | 16.8% | i | 12.6µM* | i
COc1ccccc1C(=O)OCC(=O)Nc1ccc(N2CCCCC2)cc1 | -1.4% | / | / | /
CC(C)CCN1C(=O)c2ccc(C(=O)OCC(=O)N(CC(C)C)C3CCS(=O)(=O)C3)cc2C1=O (stereo unspecified) | -4.4% | 31.6µM* | -12.2% | i
Cc1cccc(CSc2cn(CC(=O)N3CCOCC3)c3ccccc23)c1 | 14.2% | ? | ? | i
CC(=O)N1N=C(c2ccc(Br)cc2)CC1c1cn(C)c2ccccc12 (stereo unspecified) | ? | / | 25.1µM* | i
COc1ccc(-c2cc(NCc3ccc(C)cc3)n3cnnc3n2)cc1 | / | i | 11.2µM* | i
Cc1ccc(NC(=O)C2COc3ccccc3O2)cc1 (stereo unspecified) | -2.8% | i | 4.8% | i
COC(=O)N1C(=O)[C@](CC(C)C)(c2ccccc2)N1C(=O)OC | -0.1% | i | ? | i
Cc1ccccc1CNC(=O)CN1CCSc2ccccc21 | 1.1% | i | 12.9% | i
C[C@H]1[C@@H](OC(=O)N2CCN(c3ccccc3)CC2)CC[C@@]23CCCN2C(=O)CCC[C@@H]13 | / | i | / | /
Cc1cc(/C([O-])=C(/C(=S)Nc2ccccc2)[n+]2ccccc2)c(C)n1-c1ccccc1 | 0.0% | 15.8µM* | 6.1% | i
CCOC(=O)[C@]12CCCC=C1N(Cc1ccc(OC)cc1)C(=O)[C@@H]2CC(=O)N1CCN(C(=O)c2ccco2)CC1 | / | i | / | /
